Experimental data reported in PubChem BioAssay.

Assays:
[1] = tested on: Human papillomavirus type 1a protein E7 (residues 44-93); test: small molecules binding HPV E7 44-93 – biochemical, small-molecule microarray, residues 44-93, 635 nm fluorescence, primary screen (AID 1108); conditions: fluorescence 635 nm, higher = more signal;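 also: E7 fragment applied at 1 µg/mL in TBST for 1 h at 4 C; score combines spot fluorescence with its signal to noise ratio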
[2] = hepatitis C replication reporter changes, two-sided – Huh7 cells, luciferase reporter, HCV replication inhibitor project, primary screen (AID 1109); conditions: Huh7 HCV replicon luciferase reporter, 48 h; higher = more signal;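 also: huh7 hepatoma cells harbouring a luciferase neomycin HCV replicon reporter; luciferase luminescence as measure of HCV replicon replication; test concentration not given here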
[3] = biological target: Left-right determination factor 2 (Homo sapiens) (UniProt O00292); test: small molecules binding LEFTY2 protein – biochemical, small-molecule microarray, 635 nm fluorescence scan, primary screen (AID 1110); conditions: higher = more signal
[4] = biological target: Calmodulin-1 (Homo sapiens) (UniProt P0DP23); test: small molecules binding calmodulin-1 with EGTA – biochemical, small-molecule microarray, Cy5-labelled CALM1, profiling panel (AID 1111); conditions: Cy5-CALM1 binding fluorescence, higher = more signal;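 also: labelled calmodulin applied in Tris saline Tween buffer holding calcium plus EGTA and DTT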
[5] = biological target: Calmodulin-1 (Homo sapiens) (UniProt P0DP23); test: small molecules binding Ca-loaded calmodulin-1 – biochemical, small-molecule microarray, Cy5-labelled CALM1, plus calcium, artefact control for SMM control-protein annotation, profiling panel (AID 1112); conditions: Cy5-CALM1 binding fluorescence, higher = more signal;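 also: score merges spot fluorescence with signal to noise from triplicate slides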
[6] = probe aWnt5a binding to arrayed compounds – biochemical, biotinylated probe, 635/667 nm fluorescence, primary screen (AID 1113); conditions: small-molecule microarray, higher = more signal;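 also: score merges 667 nm fluorescence intensity with signal-to-noise per printed feature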
[7] = probe aShh binding to arrayed compounds – biochemical, biotinylated probe, 635/667 nm fluorescence, primary screen (AID 1114); conditions: small-molecule microarray, higher = more signal;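 also: probe is biotin-labelled aShh protein from a stem cell growth factor screen; measures binding of labelled protein to compounds printed on the slide; score merges feature fluorescence at 667 nm with signal-to-noise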
[8] = probe aNog binding to arrayed compounds – biochemical, biotinylated probe, 635/667 nm fluorescence, primary screen (AID 1115); conditions: small-molecule microarray, higher = more signal;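 also: probe is biotinylated aNog protein used at 0.15 µg/mL for 1 h at 4 C; z-score combines 667 nm fluorescence of each spot with its signal to noise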
[9] = biological target: Torsin-1A-interacting protein 1 (Homo sapiens) (UniProt Q5JTV8); test: compound microarray binding of lysate hLAP1 – cell lysate, small-molecule microarray, COS7 lysate, 635/667 nm fluorescence, primary screen (AID 1116); conditions: 635 nm fluorescence, higher = more signal
[10] = biological target: Alpha-bungarotoxin (Bungarus multicinctus) (UniProt P60615); test: compounds binding labelled alpha-BTX control protein – biochemical, small-molecule microarray, Alexa647 label, 635/667 nm fluorescence, artefact control for SMM control protein annotation, profiling panel (AID 1117); conditions: alpha-BTX-A647 binding fluorescence, higher = more signal
Alpha-bungarotoxin (Bungarus multicinctus), sequence (P60615 whole entry, looked up): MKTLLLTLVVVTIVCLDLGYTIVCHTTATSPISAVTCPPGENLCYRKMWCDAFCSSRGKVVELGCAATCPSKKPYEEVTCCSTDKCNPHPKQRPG

Left-right determination factor 2 (Homo sapiens), sequence (O00292 whole entry, looked up): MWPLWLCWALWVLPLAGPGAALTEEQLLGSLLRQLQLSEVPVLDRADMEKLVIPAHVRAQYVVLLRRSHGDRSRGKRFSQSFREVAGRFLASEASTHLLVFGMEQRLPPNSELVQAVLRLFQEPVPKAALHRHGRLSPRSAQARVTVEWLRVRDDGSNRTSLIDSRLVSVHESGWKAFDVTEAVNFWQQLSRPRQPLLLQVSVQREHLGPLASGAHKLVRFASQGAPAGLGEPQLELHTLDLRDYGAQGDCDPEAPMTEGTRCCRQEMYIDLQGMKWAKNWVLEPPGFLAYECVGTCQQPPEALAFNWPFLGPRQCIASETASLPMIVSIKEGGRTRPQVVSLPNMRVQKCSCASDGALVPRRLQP
Torsin-1A-interacting protein 1 (Homo sapiens), sequence (Q5JTV8 whole entry, looked up): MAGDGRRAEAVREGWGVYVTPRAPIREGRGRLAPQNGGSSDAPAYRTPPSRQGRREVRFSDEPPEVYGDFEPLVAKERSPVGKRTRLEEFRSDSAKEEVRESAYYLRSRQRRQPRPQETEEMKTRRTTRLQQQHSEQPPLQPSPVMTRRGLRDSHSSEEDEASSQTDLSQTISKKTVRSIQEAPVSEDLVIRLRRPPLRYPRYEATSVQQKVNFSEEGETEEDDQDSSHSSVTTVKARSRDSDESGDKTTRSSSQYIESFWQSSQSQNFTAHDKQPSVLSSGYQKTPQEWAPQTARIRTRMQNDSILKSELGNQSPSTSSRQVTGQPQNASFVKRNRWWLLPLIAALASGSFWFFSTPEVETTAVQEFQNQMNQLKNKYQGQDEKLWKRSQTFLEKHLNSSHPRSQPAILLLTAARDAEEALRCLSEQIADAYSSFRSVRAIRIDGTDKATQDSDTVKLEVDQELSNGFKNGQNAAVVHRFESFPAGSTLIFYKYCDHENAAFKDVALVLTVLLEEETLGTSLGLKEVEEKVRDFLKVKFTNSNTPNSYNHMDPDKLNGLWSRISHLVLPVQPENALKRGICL

| SMILES | composite z-score [1] | z-score [2] | composite z-score [3] | composite z-score [4] | composite z-score [5] | composite z-score [6] | composite z-score [7] | composite z-score [8] | composite z-score [9] | composite z-score [10] |
| --- | --- | --- | --- | --- | --- | --- | --- | --- | --- | --- |
| COc1ccc([Si](C)(C)[C@H]2[C@H](CCn3cc([C@H](O)c4ccccc4)nn3)O[C@@]3(C(=O)N(Cc4cccc(N5CCOC5=O)c4)c4ccccc43)[C@@H]2C)cc1 | 0.96 | -2.36 | 0.481 | 0.0776 | -0.182 | 0.0094 | -0.349 | -0.0612 | 0.0061 | 0.353 |
| COc1ccc(C(=O)Nc2cccc(CN3C(=O)[C@]4(O[C@H](CCO)[C@@H]([Si](C)(C)c5ccc(OC)cc5)[C@@H]4C)c4ccccc43)c2)cc1 | 1.28 | -5.16 | 0.442 | 0.123 | 0.0559 | 0.0194 | -0.133 | 0.6 | 0.603 | 0.805 |
| CCOC(=O)C1=CCC(c2ccccc2)N(S(=O)(=O)CC[Si](C)(C)C)C1 (stereo not given) | -0.312 | -0.327 | -0.262 | -0.0436 | 0.0045 | -0.208 | -0.262 | -0.338 | -0.28 | 0.115 |
| CCOC(=O)C1=CCC(c2ccc(C)cc2)N(S(=O)(=O)c2ccc(C)cc2)C1 (stereo not given) | 1.12 | -0.905 | 0.175 | 0.367 | 0.172 | -0.0226 | -0.0977 | 0.542 | 0.81 | 1.15 |
| C=CCOC(=O)[C@H]1[C@@H]2C(=O)O[C@@H](c3ccccc3)[C@@H](c3ccccc3)N2[C@@H](c2ccc(OCCOC(=O)[C@H]3C[C@H]4C(=O)N5CCC[C@H]5C(=O)N4[C@H]3c3ccc(O)cc3)cc2)[C@]12C(=O)Nc1ccc(I)cc12 | 1.48 | 0.56 | 1.52 | 1.22 | 1.41 | 0.547 | 2.8 | 2.82 | 2.74 | 2.81 |
| COc1ccc(COC2OC[C@]3(C)[C@H]4C5=C(CN3C(=O)OC(C)(C)C)[C@H](C)C(CO)C(CO)C5CC[C@@H]24)cc1 (stereo not given in full) | 1.27 | -0.355 | -0.877 | 1.44 | 0.86 | 0.0118 | 0.202 | 0.97 | 1.17 | 0.608 |
| COc1ccc(C(=O)Nc2ccc(CN3C(=O)[C@@]4(O[C@@H](CC(=O)N5CCC[C@H]5CO)[C@H]([Si](C)(C)c5ccc(OC)cc5)[C@H]4C)c4ccccc43)cc2)cc1 | 0.825 | -2.19 | 1.13 | 0.11 | -0.654 | -0.0643 | 0.0639 | -0.0503 | 1.01 | 1.12 |
| [N-]=[N+]=Nc1ccccc1C[C@]1(C(=O)NCC(O)CO)N=C(c2ccc(OCCCO)cc2)O[C@H]1c1ccccc1N=[N+]=[N-] (stereo not given in full) | 0.577 | -1.74 | -0.588 | 0.771 | 0.839 | -0.0285 | 0.232 | -0.0592 | 0.407 | 0.15 |
| NC(=O)[C@@H]1[C@H]2C(=O)O[C@H](c3ccccc3)[C@H](c3ccccc3)N2[C@H](c2ccc(O)cc2)[C@@]12C(=O)Nc1ccc(C#CC3(O)CCCCCC3)cc12 | 0.124 | -0.293 | -0.0941 | -0.363 | 0.555 | -0.202 | 0.0684 | 0.179 | 1.59 | -0.115 |
| [N-]=[N+]=NCc1ccccc1[C@@H]1OC(c2ccc(OCCCO)cc2)=N[C@]1(CCS(=O)(=O)c1ccccc1)C(=O)NCCN1CCOCC1 | 1.5 | -0.351 | 0.623 | 1.65 | -0.173 | 0.132 | 0.323 | 1.17 | 2.04 | 1.95 |
| COc1cc(OC)c(C(O)C2C=CC3C(=O)NC(=O)C3N2Nc2ccc(Cl)cc2Cl)cc1Br (stereo not given) | 1.09 | -1.66 | -0.75 | 2.09 | 0.436 | -0.0685 | 0.0875 | 1.61 | 1.38 | 1.27 |
| OC([C@@H]1CC(c2ccccc2)=NO1)[C@H]1CC(c2ccccc2)=NO1 (stereo not given in full) | -0.0304 | 0.341 | 0.176 | -0.181 | -0.416 | 0.0317 | -0.214 | -0.234 | 0.11 | -0.0544 |
| COc1ccc(CCN2C(=O)[C@@]3(c4ccc([N+](=O)[O-])cc4)CC(=O)N(C4CCCCC4)[C@@H]3c3ccc(CO)cc32)cc1 | 0.106 | 0.431 | 0.636 | -0.574 | -0.747 | 0.0495 | -0.229 | -0.33 | 0.341 | -0.167 |
